# PAFAH2 inh: PAFAH2 enzyme inhibitors, primary screen, biochemical, fluorescence polarization, human; Platelet-activating factor acetylhydrolase 2, cytoplasmic (Homo sapiens), Q99487; recombinant PAFAH2, FP-rhodamine activity probe; inhibition, % at 3.39 µM; 340,000 tested, 0.99% active; AID 492956, 2010;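 active = inhibition above the mean over all tested compounds plus 3 SD, cut at about 30% in these data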;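 also: inhibitors block probe labeling of enzyme so polarization drops; 0% = enzyme with DMSO and 100% = wells lacking PAFAH2 protein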
# Pemphigus Ab inh: inhibitors of pemphigus antibody binding to DSG3, primary screen, biochemical, bead-based, flow cytometry, scFv-GFP. Desmoglein-3 (Homo sapiens), P32926. DSG3-coupled beads, scFv-anti-DSG3-GFP binding; stronger effect = lower value. AID 588358, 2011. binding (percent of control), % at 10 µM. 310,000 tested, 0.48% active;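 active = binding more than 3 SD below its plate's average and above zero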;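 also: hits lower antibody fragment binding to DSG3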
# PfM18AAP inh: PfM18AAP inhibitors, malaria aminopeptidase, primary screen, biochemical, QFRET, recombinant enzyme | M18 aspartyl aminopeptidase (Plasmodium falciparum 3D7) | H-Glu-NHMec fluorogenic cleavage | inhibition, % at 7.35 µM | 290,000 tested, 1.2% active;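 active = inhibition above the campaign mean inhibition over all tested compounds plus 3 SD, cut at about 28% in these data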;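 also: 0% = plate median of test compound wells and 100% = 2 mM ZnCl2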
# pPAFAH inh: pPAFAH enzyme inhibitors, primary screen, biochemical, fluorescence polarization, human. Platelet-activating factor acetylhydrolase (Homo sapiens), Q13093. recombinant pPAFAH, FP-rhodamine probe fluorescence polarization. inhibition, % at 3.39 µM. 330,000 tested, 1.5% active. AID 463082, 2010;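 active = inhibition above the mean inhibition across the screen plus 3 SD, cut at about 25% in these data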;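 also: inhibitors block binding of the rhodamine activity-based probe so polarization drops; 0% = enzyme with DMSO and 100% = wells lacking pPAFAH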
# PAFAH1B2 inh: PAFAH1B2 enzyme inhibitors, primary screen, biochemical, fluorescence polarization, human; Platelet-activating factor acetylhydrolase IB subunit alpha2 (Homo sapiens), P68402; recombinant PAFAH1B2, FP-rhodamine activity probe; inhibition, % at 3.39 µM; 340,000 tested, 1.2% active; AID 492953, 2010;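 active = inhibition above the mean of all tested compounds plus 3 SD, cut at about 24% in these data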;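 also: 0% = enzyme with DMSO and 100% = wells lacking PAFAH1B2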
# Target sequence (P68402 whole entry, looked up): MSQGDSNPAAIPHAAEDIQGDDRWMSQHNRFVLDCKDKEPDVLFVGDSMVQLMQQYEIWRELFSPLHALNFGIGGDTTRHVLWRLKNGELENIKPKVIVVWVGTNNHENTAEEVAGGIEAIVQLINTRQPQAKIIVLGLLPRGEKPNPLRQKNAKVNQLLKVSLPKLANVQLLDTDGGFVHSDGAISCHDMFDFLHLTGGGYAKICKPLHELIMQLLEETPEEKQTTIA
# PAFAH1B3 FP inh: PAFAH1B3 enzyme inhibitors, primary screen, biochemical, fluorescence polarization, human | recombinant PAFAH1B3, FP-rhodamine probe | inhibition, % at 3.39 µM | 340,000 tested, 0.28% active | AID 492972, 2010;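 active = inhibition above the screen-wide average of all tested compounds plus 3 SD, cut at about 25% in these data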;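 also: 0% = enzyme with DMSO only and 100% = wells lacking PAFAH1B3 protein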
# Target sequence (Q15102 whole entry, looked up): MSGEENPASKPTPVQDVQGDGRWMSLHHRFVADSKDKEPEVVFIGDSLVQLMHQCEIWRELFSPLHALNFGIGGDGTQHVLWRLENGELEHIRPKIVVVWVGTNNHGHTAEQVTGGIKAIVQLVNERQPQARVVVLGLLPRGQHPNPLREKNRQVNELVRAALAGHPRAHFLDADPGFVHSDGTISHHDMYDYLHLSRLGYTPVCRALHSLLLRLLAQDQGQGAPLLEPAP
# Numbers without * were called inactive; ? = inconclusive; · = no result shown. Sampled rows, rich in hits. Any-hit rate of the full collection: about 3.8%.
SMILES,PAFAH2 inh,Pemphigus Ab inh,PfM18AAP inh,pPAFAH inh,PAFAH1B2 inh,PAFAH1B3 FP inh
O=C(CSc1ncn[nH]1)NCCc1ccc(Cl)cc1,11,108,15,2,31*,8
CC(C)=NNc1nc(-c2ccc(N3C(=O)CCC3=O)cc2)cs1,-3,·,28*,22,-2,6
CCCNC(=O)N(C)C[C@@H]1Oc2ncc(-c3ccncc3)cc2C(=O)N([C@H](C)CO)C[C@@H]1C,·,110,·,·,·,·
CCn1c2ccccc2c2cc(NC(=O)c3ccc(=O)oc3)ccc21,·,101,4,33*,·,·
O=C(COC(=O)/C=C/c1ccc(C(F)(F)F)cc1)NC1CCCC1,20,?,2,10,-3,2
COc1cccc(C(=O)NCC(c2ccco2)N2CCOCC2)c1 (stereo unspecified),-5,99,·,2,3,9
O=C(O/N=C/c1ccc2c(c1)OCO2)c1ccccc1Cl,·,·,-8,37*,·,·
CC(CCc1ccccc1)NS(=O)(=O)c1ccccc1 (stereo unspecified),4,90,-12,16,33*,8
CC(C)c1ccc(NC2CCCN(C(=O)CN3CCCCC3=O)C2)cc1 (stereo unspecified),·,110,·,·,·,·
Cc1cccc(N2CCN(C(=O)Cn3nc(C)n4cccc4c3=O)CC2C)c1 (stereo unspecified),-3,95,1,4,0,4
COc1ccc(NC(=O)CN(C)S(=O)(=O)c2ccc(Br)s2)cc1OC,8,110,-1,3,1,-5
O=C1CSC(c2ccccc2)N1c1cccnc1 (stereo unspecified),1,107,2,-6,6,7
O=c1[nH]nc(CNc2ccc(OC(F)(F)F)cc2)c2ccccc12,-2,89,-11,3,1,3
N/C(=N\OC(=O)Cc1ccccc1)c1cccc(Br)c1,5,90,-10,0,30*,7
CN(C)C=Nc1nonc1-c1ccccc1,-2,·,3,1,-2,2
CCNC(=S)NNC(=O)c1cc(-c2ccc(OC)cc2)nc2ccccc12,3,98,5,16,28*,9
COc1ccc(CC(=O)Nc2ccc(/C(C)=N/NC(=O)c3cccc([N+](=O)[O-])c3)cc2)cc1,-2,78*,4,4,4,-1
Cc1ccc(C)c(SCC(=O)Nc2cccnc2Cl)c1,4,97,-1,3,7,3
CC(C)(C)NC(=O)COC(=O)/C=C/c1ccccc1[N+](=O)[O-],29,102,-5,32*,0,5
CCCC(=O)N(Cc1cc2cc(OC)ccc2[nH]c1=O)c1ccc(OC)cc1,·,105,·,·,·,·
O=C(Nc1ccc(Nc2ccccc2)cc1)c1ccc(Br)cc1,-2,95*,6,10,9,-2
O=C(Nc1ccc(Cl)cc1)Nc1ccccc1NS(=O)(=O)c1cccs1,1,102,5,17,26*,10
N#C/C(=C\c1ccc(N2CCOCC2)o1)C(=O)NCC1CCCO1 (stereo unspecified),5,95,13,-2,3,6
Cc1ccc(CNS(=O)(=O)c2ccc(Cl)s2)cc1,·,99,·,·,·,·
Cc1cc(-c2nnn(CCCOC(C)(C)C)c2C)ccc1-c1cn(CCCOC(C)(C)C)nn1,·,111,·,·,·,·
SMILES,PAFAH2 inh,Pemphigus Ab inh,PfM18AAP inh,pPAFAH inh,PAFAH1B2 inh,PAFAH1B3 FP inh
CC(C)=CCC/C(C)=C/CNC(=O)CC1C[C@H](C(=O)N2CCOCC2)[C@@]2(C)c3[nH]c4ccccc4c3CCN2C1=O (stereo partly specified),9,105,·,7,7,2
c1coc(C2Nc3cccc4cccc(c34)N2)c1,·,·,9,26*,·,·
O=C(O)CCCN1C(=O)C2C3CC(C2C1=O)C1C(c2ccccc2)c2sc(=O)[nH]c2SC31 (stereo unspecified),-3,96,16,4,81*,2
CC(C)C(=O)N(Nc1nc2ccccc2s1)C(=O)C(C)C,-6,102,-1,4,-7,4
CCCCn1c(NC(=O)c2ccccc2Cl)c(C#N)c2nc3ccccc3nc21,37*,104,19,27*,36*,60*
S=c1[nH]nc(Cc2ccccc2)n1-c1ccccc1,0,89,16,-8,16,2
c1ccc(C2[C@H]3CN(CC4CCCCC4)[C@H](c4ccccc4)C34CC2(c2ccccc2)C4)cc1 (stereo partly specified),-7,102,·,-1,0,5
N#CCCN(C(=O)COC(=O)Cc1ccc(Br)cc1)c1ccccc1,2,105,6,15,27*,12
Cc1ccc(C(=O)c2coc3cc([N+](=O)[O-])c(O)c([N+](=O)[O-])c23)cc1,2,20*,33*,20,7,1
COc1ccc(-c2nc(S(=O)(=O)c3ccccc3)c(N3CCN(C)CC3)o2)cc1,·,101,·,·,·,·
O=C1NC(=O)/C(=C\c2ccccc2Oc2ccc(F)c(F)c2)S1,-4,104,2,8,26*,-11
Cc1ccc(NC(=O)c2cccc(-n3cnnn3)c2)cc1Cl,-6,99,·,-6,0,3
CC(C)c1ccccc1NS(=O)(=O)N(C)C,-3,49*,-16,-4,0,5
O=C(CC(=O)NC1CCCCC1)N/N=C/c1ccc(Cl)cc1,7,105,2,-2,7,5
COc1ccc(/C=N/NC(=O)c2ccco2)cc1Cn1nc(C)c([N+](=O)[O-])c1C,-5,-160*,1,3,0,8
CCNC(=O)C(=O)NCCc1ccc(Cl)cc1,-3,102,-2,5,25*,4
CC1(C)CC(=O)c2c(O)cc(O)cc2O1,15,94,-16,-3,7,15
CN(C)C(=O)CCc1ccc2c3c([nH]c2c1)[C@]1(C)[C@@H](C(=O)N2CCCCC2)C[C@H](CC(=O)NCC24CC5CC(CC(C5)C2)C4)C(=O)N1CC3,1,97,·,31*,5,7
Cc1nc(-c2nnc(SCC(=O)Nc3ccc(Cl)cc3)n2C)cs1,1,107,-6,-1,1,7
CNC[C@H](O)c1cccc(O)c1,13,106,-1,-4,7,4
O=C(Cn1ncc2c(=O)oc3ccccc3c21)NCC1COc2ccccc2O1 (stereo unspecified),1,88*,-9,6,-2,7
N=C1CCCC1C(=S)SCCC(N)=O (stereo unspecified),·,103,·,·,·,·
CN(C)Cc1c(C(=O)N/N=C/c2ccncc2)nnn1-c1nonc1N,2,91,-2,3,1,1
